Measurements taken from PubChem BioAssay.
Values without a mark were called inactive. The rule behind the calls is not given here.

Target: Pantothenate synthetase (Mycobacterium tuberculosis (strain ATCC 25618 / H37Rv)) (UniProt P9WIL5)
Assay: Coupled enzyme confirmation of inhibitors against recombinant Mtb PanC (AID 375);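 note: 0% = full reaction with vehicle and 100% = no enzyme background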
Settings: coupled enzyme assay; at 10 µM, stronger effect = higher value

Pantothenate synthetase (Mycobacterium tuberculosis (strain ATCC 25618 / H37Rv)), sequence (P9WIL5 whole entry, looked up): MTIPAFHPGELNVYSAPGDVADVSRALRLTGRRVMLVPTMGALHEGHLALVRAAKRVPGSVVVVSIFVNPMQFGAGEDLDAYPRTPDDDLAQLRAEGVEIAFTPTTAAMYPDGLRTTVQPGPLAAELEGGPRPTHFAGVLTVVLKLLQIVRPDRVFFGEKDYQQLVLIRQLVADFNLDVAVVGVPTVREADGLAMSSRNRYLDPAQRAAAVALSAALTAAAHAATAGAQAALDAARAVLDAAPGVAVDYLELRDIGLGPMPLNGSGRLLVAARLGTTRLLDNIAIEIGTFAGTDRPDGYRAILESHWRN

SMILES	inhibition [%]
CCc1nnc(NC(=O)CSc2nnc(-c3ccccc3OC)n2-c2ccccc2)s1	4
CCSc1nnc(N2C(=O)CC(c3ccsc3)C3=C2CC(C)(C)CC3=O)s1 (stereo not given)	0
O=C(NCc1ccco1)C1(S(=O)(=O)c2ccc(Cl)cc2)CC1	0
COCC(=O)N(Cc1ccccc1)c1ccccn1	4
CC(C)Oc1ccc(-c2nn(-c3ccccc3)cc2/C=c2\sc3ncnn3c2=O)cc1	0
COc1cccc(C2CC(c3ccc(C)cc3)Nc3nc(N)nn32)c1 (stereo not given)	0
C/C(N)=C(/C#N)C(=O)COC(=O)CCSc1ccccc1	0
COC(=O)c1ccc(NC(=O)C2CC(=O)N(c3cc(C)ccc3C)C2)cc1 (stereo not given)	5
COc1ccc(C(=O)N(CCCO)Cc2cc3c(C)ccc(C)c3[nH]c2=O)cc1OC	0
CCN(CC)CCn1c(=N)n(CCO)c2ccccc21	0
O=C(CSc1ncn[nH]1)NC1CC2CCC1C2 (stereo not given)	0
CCNC(=O)CC1C(=O)N(c2ccccc2)C(=O)N1CCC(C)C (stereo not given)	0
COCCCNC(=O)CC(NS(=O)(=O)c1ccc(Cl)cc1)c1ccco1 (stereo not given)	0
CCOC(=O)N1CCN(C(=O)CN(Cc2ccccc2)S(=O)(=O)c2ccc(OC)c(C)c2)CC1	5
CC(C)CCNC(=O)[C@H](CC(C)C)NC(=O)[C@H]1O[C@@H]1C(=O)O	0
COc1cc(-c2nnc(SCC(=O)c3ccc(C)cc3)o2)cc(OC)c1OC	0
O=C(Nc1ccccc1-c1nc2ccccc2o1)c1ccc2c(c1)OCCO2	5
CCn1cc(C(=O)NCCCOC)c(=O)c2cc(S(=O)(=O)N(C)C)ccc21	0
CCN(CC)S(=O)(=O)N1CCC(C(=O)NC2CCCc3ccccc32)CC1 (stereo not given)	0
Cc1cc(C(=O)COc2cccc3cccnc23)c(C)n1C	0

SMILES	inhibition [%]
O=C(NCCC1=CCCCC1)C1CCN(S(=O)(=O)c2cccc3cccnc23)CC1	19
COc1ccccc1OCc1ccc(C(=O)N2CCN(C(=O)c3ccco3)CC2)cc1	1
Cc1oc(-c2ccc(Cl)cc2)cc1-c1nn2c(-c3ccoc3C)nnc2s1	3
CCOC(=O)C1CCN(Cc2c(O)ccc3ccccc23)CC1	1
C=CCOc1nc(N2CCCC2)nc(N2CCCC2)n1	5
N#CC(C(=O)Nc1ccccc1)=C1CCCCC1	7
CC(c1ccco1)N(Cc1ccco1)C(=O)Nc1ccccc1 (stereo not given)	0
CC(=O)Nc1ccc(S(=O)(=O)Nc2nc3n(n2)C(c2ccccc2)CC(=O)N3)cc1 (stereo not given)	0
CCOC(=O)c1ccc(Oc2nc(NC)nc(OC)n2)cc1	0
CC1(C)SC2[C@H](NC(=O)C(NC(=O)N3CCNC3=O)c3ccccc3)C(=O)N2C1C(=O)O (stereo not given in full)	0
O=C(O)CCc1ccc(-c2cccs2)n1NC(=O)c1ccccc1Br	0
Cc1nc2oc3c(NCc4ccccn4)ncnc3c2c2c1COC(C)(C)C2	0
CN1C(=O)C(O)(CC(=O)c2ccccc2O)c2cc(Br)ccc21 (stereo not given)	0
Cn1c(SCC(=O)Nc2ccc3c(c2)OCO3)nnc1-c1cnccn1	1
CC(=O)N(CCc1ccccc1C)Cc1cc2cc3c(cc2[nH]c1=O)OCO3	7
CCC(=O)Nc1ccc(NC(=O)CSc2nnnn2C(C)C)cc1	0
O=C(NCc1cccnc1)c1ccccn1	0
CCCCC(c1nnnn1C1CCCC1)N1CCN(C2CCCCC2)CC1 (stereo not given)	1
N#CCc1nc(CSc2nc3ccccc3s2)cs1	7
O=C(C1CCN(S(=O)(=O)c2cccnc2)CC1)N1CCN(c2ccc(Cl)cc2)CC1	0
